The campaign covered roughly 16,000 compounds. About 4,000 (25%) were called active. Not shown: some 26% with an inconclusive outcome. A selection follows. Unmarked numbers belong to inactive results. Calls come from the whole dose curve; as a rule, active = well fitted curve in the direction sought with a large enough effect; inconclusive = small, poorly fitted or top-dose-only effect, or effect the other way; inactive = no such curve, though single readings can be large or run the other way.
These molecules were tested against Cytochrome P450 2C9 (Homo sapiens) (UniProt P11712) (assay: Cytochrome panel assay with activity outcomes). Details: recombinant CYP, pro-luciferin dealkylation, luminescence, p450-cyp2c9; series mostly up to 57.1 µM.
Chain of Cytochrome P450 2C9 (Homo sapiens) (P11712 whole entry, looked up): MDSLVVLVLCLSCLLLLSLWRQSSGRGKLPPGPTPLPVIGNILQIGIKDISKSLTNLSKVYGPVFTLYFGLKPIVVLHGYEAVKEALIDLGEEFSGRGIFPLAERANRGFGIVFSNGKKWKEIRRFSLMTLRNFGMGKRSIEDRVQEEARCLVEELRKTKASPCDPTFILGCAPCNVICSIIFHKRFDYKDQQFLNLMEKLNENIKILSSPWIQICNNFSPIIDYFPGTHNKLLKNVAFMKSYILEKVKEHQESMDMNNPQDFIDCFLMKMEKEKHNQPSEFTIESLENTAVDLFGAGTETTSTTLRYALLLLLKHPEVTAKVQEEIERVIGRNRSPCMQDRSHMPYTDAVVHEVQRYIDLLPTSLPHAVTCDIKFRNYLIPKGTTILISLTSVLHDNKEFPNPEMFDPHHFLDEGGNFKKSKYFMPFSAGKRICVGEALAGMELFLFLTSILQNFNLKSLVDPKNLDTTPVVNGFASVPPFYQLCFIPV
`CC(=O)[C@H]1CC[C@@H]2[C@H]3CC=C4C[C@@H](O)CC[C@]4(C)[C@H]3CC[C@]12C` was tested, and the AC50 was “inactive”.
`COC(=O)C(NC(=O)c1ccc(Cl)cc1)(Nc1nc(C)cs1)C(F)(F)F` (centres undefined) was tested, and the AC50 was 8.91 µM (active).
For `CCc1nnc(NC(=O)c2cc(-c3ccccc3)nn2-c2ccccc2)s1`, the AC50 was 8.91 µM (active).
In the case of `Nc1ncnc2c1cnn2-c1ccccc1`, the AC50 is reported as “inactive”.
For `COc1ccccc1CNC(=O)C/C(C)=N/NC(=O)Cc1ccccc1`, the AC50 was “inactive”.
`CCOC(=O)/C(C(N)=NCCCO)=C(/O)c1ccccc1` was tested, and the AC50 was “inactive”.
In the case of `Cc1ccc(S(=O)(=O)N(C)CC(=O)O/N=C(\N)c2ccccn2)cc1`, the AC50 is reported as “inactive”.
In the case of `CC1CCc2cc(F)ccc2N1C(=O)CSc1nnc2c(n1)[nH]c1ccc(F)cc12` (centres undefined), the AC50 is reported as 1.78 µM (active).
Molecule `CO[C@H]1COC(=O)[C@H](C)NC(=O)C/C=C\[C@@H](C)[C@@H](NS(=O)(=O)c2ccc(C)cc2)COC(=O)[C@H](OCc2ccccc2)/C=C\[C@@H]1C` has an activity, negative = inhibition of -22.3% [at 11.4 µM].
`CC(C)(C)NC[C@H](O)COc1cccc2[nH]c(=O)[nH]c12` was tested, and the AC50 was “inactive”.
`COc1ccccc1-c1ccc2ncnc(N3CCOCC3)c2c1` was tested, and the activity, negative = inhibition was -16.7% [at 2.29 µM].
In the case of `Cc1ccc(N=Nc2c(=O)[nH]n3c(C)cc(C)nc23)cc1`, the AC50 is reported as “inactive”.
`NCCC(=O)NCCc1cnc[nH]1` was tested, and the AC50 was “inactive”.
With `O=S(=O)(Nc1ccc(Cc2ccncc2)cc1)c1ccc(Br)cc1` the AC50 was 0.0141 µM (active).
In the case of `N[C@@H](CO)C(=O)NNCc1ccc(O)c(O)c1O`, the AC50 is reported as “inactive”.
`COC(=O)[C@H]1C[C@@H]1[C@H](NC(=O)c1cnccn1)c1ccccc1` was tested, and the AC50 was “inactive”.
For `CN(C)CCCO[C@H]1[C@@H]2OC(C)(C)O[C@@H]2O[C@@H]1[C@H](O)CO`, the AC50 was “inactive”.
`Cc1ccc(SCc2[nH]nc3c2C(C(C)C)C(C#N)=C(N)O3)cc1` (centres undefined) was tested, and the AC50 was 7.08 µM (active).
For `CN1CCN(CCc2ccc(Cl)c(Cl)c2)CC1`, the AC50 was “inactive”.
`Cc1ccc(NC(=O)CSc2nnc(-c3ccncc3)o2)cc1` was tested, and the AC50 was 3.55 µM (active).
For `S=C(S)NCCCn1ccnc1`, the AC50 was 2 µM (active).
For `Cc1noc(C)c1C(=O)N1CCC2(CCN(C(=O)NC(C)C)CC2)CC1`, the AC50 was “inactive”.
For `CON1C(=O)C(=O)N(OC)C(C)(C)C1C` (centres undefined), the AC50 was “inactive”.
`CC(C)CC(=O)N1CCC(O)(CS(=O)(=O)Cc2ccc(Cl)cc2)CC1` was tested, and the AC50 was “inactive”.
For `COc1ccc(N(CC(=O)NCc2cccc(OC)c2)S(=O)(=O)c2c(C)noc2C)cc1`, the AC50 was 7.94 µM (active).
`CC(C)(C)[C@@]1(O)CCN2C[C@@H]3c4ccccc4CCc4cccc(c43)[C@@H]2C1` was tested, and the AC50 was 1.58 µM (active).
In the case of `O=C(Nc1cccc(C(F)(F)F)c1)N(Cc1ccc(Cl)cc1)CC(O)C(F)(F)F` (centres undefined), the AC50 is reported as 8.91 µM (active).
With `Clc1ccc(-c2nnc(-c3ccccc3)c(N3CCSCC3)n2)cc1` the AC50 was 14.1 µM (active).
`O=c1nc2ccccc2c2n1C[C@H](CN1CCN(c3ccccc3)CC1)N2` was tested, and the AC50 was “inactive”.
In the case of `O=S(=O)(/N=C(/Nc1ccc(F)cc1F)c1ccc(Cl)cc1)c1ccccc1`, the AC50 is reported as “inactive”.
With `O=C(O)c1ccccc1C(=O)Nc1nccs1` the AC50 was “inactive”.
In the case of `CC(O)CN(CCC(N)=O)CCC(N)=O` (centres undefined), the AC50 is reported as “inactive”.
For `O=C(c1ccncc1)N1CCC2(CC1)CN(c1ncccn1)C2`, the AC50 was “inactive”.
For `O=C(CCN1C(=O)c2ccccc2C1=O)NC(=S)Nc1cccc(Cl)c1`, the AC50 was 10 µM (active).
In the case of `Cc1cc(OC(=O)c2ccccc2Cl)cc(=O)n1C`, the AC50 is reported as 10 µM (active).
In the case of `O=C(c1ccco1)N(CCC(c1ccccc1)c1ccco1)Cc1ccco1` (centres undefined), the AC50 is reported as 2.24 µM (active).
In the case of `O=C1CCC[C@@H](C(C(=O)OCc2ccccc2)C(=O)OCc2ccccc2)C1`, the AC50 is reported as 3.16 µM (active).
With `CCn1c(O)c(/C=C2\C=Nc3ccccc32)sc1=Nc1ccc(C)cc1` the AC50 was 2.24 µM (active).
With `CC1(C)O[C@@H]2C[C@H]3[C@H]4C[C@H](F)C5=CC(=O)CC[C@]5(C)[C@@H]4[C@H](O)C[C@]3(C)[C@]2(C(=O)CO)O1` the AC50 was “inactive”.
In the case of `Nc1c(S(=O)(=O)O)cc(Nc2cccc(S(N)(=O)=O)c2)c2c1C(=O)c1ccccc1C2=O`, the AC50 is reported as 3.16 µM (active).
With `Cc1ccc(NC(=O)c2sccc2SCc2cccc(C(F)(F)F)c2)cc1` the AC50 was 2.51 µM (active).
With `CCOc1ccc(/C(O)=C2\C(=O)C(=O)N(CCOCCO)C2c2ccccc2OC)cc1` (centres undefined) the AC50 was “inactive”.
`COC(=O)N1CCC2(CCCN(C(c3ccccc3)c3ccccc3)C2)CC1` was tested, and the AC50 was 31.6 µM (active).
For `O=c1oc2cc(N=Cc3ccc4c(c3)OCO4)ccc2c2ccccc12`, the activity, negative = inhibition was -21.1% [at 11.4 µM].
Molecule `Cc1cnc(CNc2ncncc2-c2ccccc2C#N)cn1` has an activity, negative = inhibition of -5.28% [at 2.29 µM].
`COCCn1c(=O)cnc2cnc(Oc3cccc(Cl)c3)nc21` was tested, and the AC50 was 15.8 µM (active).
In the case of `CCNc1ncc2nc(C)c(=O)n(C3CC3)c2n1`, the AC50 is reported as “inactive”.
In the case of `COc1ccc(NC(=O)c2ccc(-c3ccc(-c4noc(C)n4)cc3C)cc2)cc1OCCN(C)C`, the AC50 is reported as “inactive”.
In the case of `Cc1ncc(CO)c(CO)c1O`, the activity, negative = inhibition is reported as 7.59% [at 25.6 µM].
In the case of `Cc1cc(C)cc(N(C(=O)Cc2cccs2)C(C(=O)NC2CCCCC2)c2ccccn2)c1` (centres undefined), the AC50 is reported as 17.8 µM (active).
`COC(=O)[C@@]1(Cc2ccc(F)cc2)[C@H]2c3cc(C(=O)N4CCCC4)n(Cc4ccccc4)c3C[C@H]2CN1C(=O)c1ccccc1` was tested, and the AC50 was 3.98 µM (active).
`COCC(=O)Nc1c(I)c(C(=O)NC[C@@H](O)CO)c(I)c(C(=O)N(C)C[C@@H](O)CO)c1I` was tested, and the AC50 was “inactive”.
`NC(N)=Nc1ccc(Cl)cc1` was tested, and the AC50 was “inactive”.
`CN(C)CCCN1CCC2(CCC(C(C)(C)C)CC2)CC1` was tested, and the activity, negative = inhibition was 13% [at 11.4 µM].
For `CC(=O)NCCNc1nc(-c2ccc(N(C)C)cc2)nc2ccccc12`, the activity, negative = inhibition was -16.1% [at 2.29 µM].
For `COc1cccc(OC)c1OCCCCN1CCCC1`, the AC50 was “inactive”.
For `Cc1ccccc1OC/C(O)=C(\C#N)c1nc2ccccc2[nH]1`, the AC50 was “inactive”.
With `CCCCCCCCC(=O)N/N=C/c1ccccn1` the AC50 was “inactive”.
In the case of `CC(=O)N(CC(O)CN(C(C)=O)c1c(I)c(C(=O)NC[C@@H](O)CO)c(I)c(C(=O)NC[C@@H](O)CO)c1I)c1c(I)c(C(=O)NC[C@@H](O)CO)c(I)c(C(=O)NC[C@@H](O)CO)c1I`, the AC50 is reported as “inactive”.
With `CNC(=O)[C@@H]1O[C@@H](n2cnc3c(NCc4cccc(I)c4)ncnc32)[C@H](O)[C@@H]1O` the AC50 was “inactive”.
With `O=C(N/N=C/c1ccncc1)c1cc([N+](=O)[O-])cc([N+](=O)[O-])c1O` the AC50 was 0.0631 µM (active).
Work on `Cc1cccc(CNc2cc(-c3ccc(N(C)C)cc3)ncn2)c1` yielded an activity, negative = inhibition of -14.7% [at 2.29 µM].
`CCCN1C(=O)C(NC(C)=O)c2cc(OC)ccc21` (centres undefined) was tested, and the AC50 was “inactive”.
In the case of `Cc1nc2cncnc2n(Cc2ccccc2)c1=O`, the AC50 is reported as 15.8 µM (active).
% is set by controls: 0 for no effect and ±100 for the full control effect.
